Data published in PubChem BioAssay (NCATS).
Records with an inconclusive call do not appear. A call without a number means that no potency is given here. Activity calls are given as the source filed them. Calls follow the shape of the dose curve; as a rule, active = well fitted inhibition curve with a large enough effect; inconclusive = small, poorly fitted or top-dose-only effect; inactive = flat fitted curve, though single readings scatter.

assay: P-glycoprotein substrates identified in KB-8-5-11 adenocarcinoma cell line, qHTS therapeutic library screen (AID 1346987); conditions: KB-8-5-11 (P-gp overexpressing) viability, CellTiter-Glo, 72 h; series mostly up to 44.5 µM; also: nearly all actives have a fitted effect of over 65% in size
How it was run: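 Steps: plate 500 KB-8-5-11 cells/well in DMEM + 10% FCS (colchicine removed); pin compounds in dose-response; incubate 72 h, 37 degree C, 5% CO2; add CellTiter-Glo, 5 min; read luminescence.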
Potency is read from the fitted curve at half-maximal effect.

Row | Compound | Potency
1 | O=C(C1CCCCC1)N(CCN1CCN(c2ccccc2O)CC1)c1ccccn1 | inactive
2 | C/C=C(/C)C(=O)O[C@@H]1C[C@@H](OC(=O)CC(C)C)C2(C)C3C(=O)C=C(C)C2C3C1(C)C (some centres undefined) | inactive
3 | CN(C)CCN(Cc1ccccc1)C(=O)c1cc(-c2ccc(F)cc2)n2nc(C(C)(C)C)cc2n1 | 20.6 µM (active)
4 | Cc1cc(C(=O)Nc2cc(Nc3ccc4c(/C=C/c5ccccn5)n[nH]c4c3)ccc2F)n(C)n1 | 18.4 µM (active)
